# From PubChem BioAssay (EPA / NIEHS)
# Inconclusive results are not listed. Some compounds were tested as several samples or in several runs, with calls that do not always agree. The source made the active and inactive calls. How the source made its calls, unless noted: active means hit-call score of the fitted dose curve at least 0.9, where 1 is the maximum; inactive means score below 0.9.
# Columns and labels:
# [1] = CCTE_Shafer_MEA_dev_firing_rate_mean: CCTE's Neural Network Formation Assay for Mean Firing Rate, Shafer Lab (AID 2284031);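 on AC50: curve fitted for loss of firing so AC50 reflects decreased mean firing rate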
# Method in brief: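 Extracellular spike frequency, AUC over DIV 5–12 recordings, in rat cortical neuron MEA cultures dosed from plating; loss direction vs DMSO.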
# [2] = CCTE_Shafer_MEA_dev_active_electrodes_number: CCTE's Neural Network Formation Assay for Number of Active Electrodes, Shafer Lab (AID 2284040; active means hit-call score of the fitted dose curve at least 0.9, where 1 is the maximum;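 on AC50: potency for loss of active electrodes versus DMSO so lower counts are hits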)
# Method in brief: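 Developing rat cortical networks on MEAs, exposed DIV 0–12. Value is the AUC of active-electrode counts (≥5 spikes/min) from days 5, 7, 9, 12, relative to DMSO.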
# [3] = CCTE_Shafer_MEA_dev_burst_rate: CCTE's Neural Network Formation Assay for Burst Rate, Shafer Lab (AID 2284042);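 on AC50: potency for loss of burst rate below DMSO control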
# Method in brief: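 Primary rat cortical neurons on PEI-coated 48-well MEA plates (laminin added with cells at plating) (16 electrodes/well), exposed from plating to day 12, dosing renewed at DIV 5 and 9. Burst rate averaged over active electrodes, recorded DIV 5, 7, 9, 12, summarized as AUC; loss versus DMSO.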
# [4] = CCTE_Shafer_MEA_dev_bursting_electrodes_number: CCTE's Neural Network Formation Assay for Number of Bursting Electrodes, Shafer Lab (AID 2284043; active means hit-call score of the fitted dose curve at least 0.9, where 1 is the maximum;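 on AC50: potency is for loss of bursting electrodes relative to DMSO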)
# Method in brief: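 Rat cortical primary neurons, 48-well MEA, 16 electrodes/well; dosing DIV 0–12, re-dosed with full media change DIV 5, 9. Recordings DIV 5/7/9/12, AxIS adaptive spike detector; bursting electrode = ≥1 burst/2 min. AUC across days; loss of signal vs DMSO.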
# [5] = CCTE_Shafer_MEA_dev_burst_duration_mean: CCTE's Neural Network Formation Assay for Mean Burst Duration, Shafer Lab (AID 2284045);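 on AC50: curve fitted for loss meaning shorter burst duration than DMSO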
# Method in brief: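 Rat cortical cultures, 1.5 x 10^5 cells/well with laminin drop; continuous dosing days 0–12, media plus treatment refreshed DIV 5, 9. AxIS adaptive spike detection; mean single-electrode burst duration, AUC over four recordings, negative direction vs DMSO.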
# [6] = CCTE_Shafer_MEA_dev_inter_network_spike_interval_mean: CCTE's Neural Network Formation Assay for Mean Inter-network Spike Interval, Shafer Lab (AID 2284047);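 on AC50: potency for a decrease in mean inter-network spike interval below DMSO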
# Method in brief: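 Primary rat cortical neurons on 16-electrode MEA wells, exposed from plating day 0 through DIV 12, compound renewed at DIV 5 and 9 media changes. Mean interval between network-spike peaks recorded DIV 5, 7, 9, 12; collapsed as trapezoidal AUC, fitted downward versus DMSO.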
# [7] = CCTE_Shafer_MEA_dev_network_spike_number: CCTE's Neural Network Formation Assay for Number of Network Spikes, Shafer Lab (AID 2284048);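 further: synchronized bursts across electrodes counted on days 5 7 9 12 and integrated as AUC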;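 on AC50: fit as a loss of signal meaning fewer network spikes than DMSO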
# Method in brief: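 Rat cortical primary cultures on 48-well MEA (16 electrodes/well); continuous exposure DIV 0–12, full medium and treatment exchange DIV 5, 9. Readout: network spike count, AxIS adaptive detection, recordings DIV 5/7/9/12 collapsed to AUC; loss-of-signal fit, DMSO baseline.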
# [8] = CCTE_Shafer_MEA_dev_network_spike_peak: CCTE's Neural Network Formation Assay for Mean Number of Electrodes in Network Spike, Shafer Lab (AID 2284049);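 on AC50: fitted for loss of signal meaning fewer electrodes in network spikes than DMSO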
# Method in brief: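 Network-spike peak electrode count from recordings on days 5, 7, 9 and 12 was combined as trapezoidal area under the curve. Rat cortical cultures were treated continuously from plating, with compound renewed at each feed (DIV 5, 9); fits versus DMSO.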
# [9] = CCTE_Shafer_MEA_dev_spike_duration_mean: CCTE's Neural Network Formation Assay for Mean Spike Duration, Shafer Lab (AID 2284051);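 further: mean network spike duration pooled as area under curve over DIV 5 to 12 recordings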;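 on AC50: potency for a decrease in mean network spike duration versus DMSO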
# Method in brief: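 Primary rat cortical neurons on 16-electrode MEA wells (PEI-coated, laminin in plating drop), exposed from plating through DIV 12 with compound renewed at DIV 5 and 9. Mean network-spike duration recorded DIV 5, 7, 9, 12; trapezoidal AUC across days, DMSO baseline.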
# [10] = CCTE_Shafer_MEA_dev_network_spike_duration_std: CCTE's Neural Network Formation Assay for Standard Deviation of Network Spike Duration, Shafer Lab (AID 2284052);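 further: area under curve of spike duration SD across recording days 5 to 12; hits are decreases in network spike duration SD versus DMSO vehicle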
# Method in brief: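 Primary rat cortical neurons on PEI-coated 16-electrode MEA wells, exposed from plating day 0 through day 12 with compound renewed at DIV 5 and 9. Network spike duration SD recorded on days 5, 7, 9, 12, collapsed as trapezoidal AUC; loss-of-signal fit versus DMSO.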
# [11] = CCTE_Shafer_MEA_dev_per_network_spike_spike_number_mean: CCTE's Neural Network Formation Assay for Mean Number of Spikes in a Network Spike, Shafer Lab (AID 2284053);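 on AC50: fitted as decrease in spikes per network spike relative to DMSO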
# Method in brief: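 Primary rat cortical neurons on 48-well, 16-electrode MEA plates were exposed from plating to DIV 12, with dosing renewed on DIV 5 and 9. Spikes per network spike (0.05 s peak window) were recorded on DIV 5, 7, 9 and 12 and collapsed as trapezoidal AUC versus DMSO.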
# [12] = CCTE_Shafer_MEA_dev_per_network_spike_spike_percent: CCTE's Neural Network Formation Assay for Percent of Spikes in a Network Spike, Shafer Lab (AID 2284054)
# Method in brief: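 Read-out: percent of spikes falling in a 0.05 s window at network-spike peak, from spontaneous MEA recordings on days 5, 7, 9 and 12; trapezoidal AUC; loss of signal versus DMSO. Rat cortical cultures, compound present throughout.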
compound,measurement,setting,value
C/C(=C/C=C/[C@@H](C)C(=O)O)[C@H]1CN[C@H](C(=O)O)[C@H]1CC(=O)O,AC50,[1],68 nM (active)
same,outcome,[1],inactive
same,AC50,[2],970 nM (active)
same,outcome,[2],inactive
same,AC50,[3],131 nM (active)
same,outcome,[3],inactive
same,AC50,[4],1.28 µM (active)
same,outcome,[4],inactive
same,AC50,[5],992 nM (active)
same,outcome,[5],inactive
same,AC50,[6],160 nM (active)
same,outcome,[6],inactive
same,AC50,[7],21.8 nM (active)
same,outcome,[7],inactive
same,AC50,[8],1.83 µM (active)
same,outcome,[8],inactive
same,AC50,[9],1.13 µM (active)
same,outcome,[9],inactive
same,AC50,[10],259 nM (active)
same,outcome,[10],inactive
same,AC50,[11],1.05 µM (active)
same,outcome,[11],inactive
same,AC50,[12],2.33 µM (active)
